Records with an inconclusive call do not appear. Activity calls are given as the source filed them. Unless noted, calls come from the whole dose curve; as a rule, active = well fitted curve in the direction sought with a large enough effect; inconclusive = small, poorly fitted or top-dose-only effect, or another doubt; inactive = no such curve, though single readings can be large; an effect the other way counts as inactive or inconclusive.
How the values were obtained:
[1] = Inducers of the Endoplasmic Reticulum Stress Response (ERSR) in human glioma: Validation (AID 504836)
Procedure, shortened: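 Stably transfected U87-MG human glioma cells carrying a GRP78-based luminescent sensor were seeded at 1000 cells/well, pin-dosed with compounds and incubated 16 h. Luciferase reagent was then added, and end-point luminescence was read after 10 min at room temperature.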

[2] = qHTS for Inhibitors of the Functional Ribonucleoprotein Complex (vRNP) of Lassa (LASV) Arenavirus: LASV Primary Screen - GLuc reporter signal (AID 1347082; calls by dose curve; tested in HEK293 reporter line; note: series mostly up to about 57 µM; nearly all actives have a fitted effect of over 60% in size)
[3] = qHTS for Inhibitors of the Functional Ribonucleoprotein Complex (vRNP) of Lassa (LASV) Arenavirus: Viability assay - alamar blue signal for LASV Primary Screen (AID 1347083; calls by dose curve; tested in HEK293 reporter line; note: series mostly up to about 57 µM; nearly all actives have a fitted effect of over 80% in size)
[4] = qHTS for Inhibitors of the Functional Ribonucleoprotein Complex (vRNP) of Lymphocytic Choriomeningitis Arenaviruses (LCMV): Viability assay - alamar blue signal for LCMV Primary Screen (AID 1347085; calls by dose curve; tested in HEK293 reporter line; note: series mostly up to about 57 µM; nearly all actives have a fitted effect of over 80% in size)
[5] = target: Nucleoprotein (Lymphocytic choriomeningitis virus (strain Armstrong)) (UniProt P09992); assay: qHTS for Inhibitors of the Functional Ribonucleoprotein Complex (vRNP) of Lymphocytic Choriomeningitis Arenaviruses (LCMV): LCMV Primary Screen - GLuc reporter signal (AID 1347086; calls by dose curve; note: series mostly up to about 57 µM; nearly all actives have a fitted effect of over 70% in size)
[6] = target: Alpha-galactosidase (Coffea arabica) (UniProt Q42656); assay: Counterscreen for Glucocerebrosidase Inhibitors: qHTS Assay for Coffee Bean alpha-Galactosidase at pH 4.5 (AID 957); note: series mostly up to about 77 µM
Procedure, shortened: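 Fluorogenic read-out: 4-methylumbelliferone at Ex 365/Em 440 nm after NaOH/glycine stop (pH 10). Enzyme 2 nM, 4-MU-alpha-galactoside 80 uM, citrate buffer pH 4.5, 20 min RT; normalized to no-enzyme and enzyme controls.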

[7] = target: Ubiquitin carboxyl-terminal hydrolase 1 (Homo sapiens) (UniProt O94782); assay: Inhibitors of USP1/UAF1: Pilot qHTS (AID 504865);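 note: rhodamine fluorescence freed from ubiquitin-rhodamine substrate followed over time; top concentration of the series differs between compounds; nearly all actives have a fitted effect of over 35% in size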
Procedure, shortened: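 USP1/UAF1 complex at 1 nM preincubated 15 min at room temperature with compound, then Ub-Rho substrate added at 150 nM final. Fluorescence (480/540 nm) read kinetically in 50 mM HEPES pH 7.8, 0.5 mM EDTA, 1 mM TCEP, 0.1 mg/ml BSA, 0.01% Tween-20.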

[8] = target: Arylsulfatase A (Homo sapiens) (UniProt P15289); assay: qHTS screen for enhancers of Arylsulfatase A (ASA1): LOPAC Validation Assay (AID 720538)
Procedure, shortened: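 SV40-transformed fibroblasts from an MLD patient (ASA-I179S) were treated with compound for 48 h at 37 C. They were then lysed with 0.5 mM pNCS substrate (final) for 14 h at room temperature and stopped with NaOH; signal read by fluorescence (Ex 525/Em 598 nm), with increase denoting enhanced activity.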

[9] = target: Alpha-galactosidase (Coffea arabica) (UniProt Q42656); assay: Counterscreen for Glucocerebrosidase Inhibitors: qHTS Assay for Coffee Bean alpha-Galactosidase at pH 5.9 (AID 998)
Procedure, shortened: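 In 50 mM citric acid pH 5.9 with 0.005% Tween-20, coffee bean enzyme hydrolyses 80 uM 4-MU alpha-D-galactopyranoside over 20 min at RT. Activity is normalized to controls; AC50 comes from Hill-modelled concentration-response data.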

Measured: Potency

Alpha-galactosidase (Coffea arabica), sequence (Q42656 whole entry, looked up): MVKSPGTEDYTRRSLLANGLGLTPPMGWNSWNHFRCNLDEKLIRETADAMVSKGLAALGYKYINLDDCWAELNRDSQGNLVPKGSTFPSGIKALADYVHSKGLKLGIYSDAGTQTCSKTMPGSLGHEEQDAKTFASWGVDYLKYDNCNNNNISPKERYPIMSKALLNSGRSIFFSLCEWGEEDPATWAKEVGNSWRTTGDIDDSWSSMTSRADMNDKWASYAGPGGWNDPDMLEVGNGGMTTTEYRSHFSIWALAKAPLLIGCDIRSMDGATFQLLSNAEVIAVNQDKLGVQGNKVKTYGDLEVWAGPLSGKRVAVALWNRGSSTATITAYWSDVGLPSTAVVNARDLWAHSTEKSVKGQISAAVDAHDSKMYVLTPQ
Nucleoprotein (Lymphocytic choriomeningitis virus (strain Armstrong)), sequence (P09992 whole entry, looked up): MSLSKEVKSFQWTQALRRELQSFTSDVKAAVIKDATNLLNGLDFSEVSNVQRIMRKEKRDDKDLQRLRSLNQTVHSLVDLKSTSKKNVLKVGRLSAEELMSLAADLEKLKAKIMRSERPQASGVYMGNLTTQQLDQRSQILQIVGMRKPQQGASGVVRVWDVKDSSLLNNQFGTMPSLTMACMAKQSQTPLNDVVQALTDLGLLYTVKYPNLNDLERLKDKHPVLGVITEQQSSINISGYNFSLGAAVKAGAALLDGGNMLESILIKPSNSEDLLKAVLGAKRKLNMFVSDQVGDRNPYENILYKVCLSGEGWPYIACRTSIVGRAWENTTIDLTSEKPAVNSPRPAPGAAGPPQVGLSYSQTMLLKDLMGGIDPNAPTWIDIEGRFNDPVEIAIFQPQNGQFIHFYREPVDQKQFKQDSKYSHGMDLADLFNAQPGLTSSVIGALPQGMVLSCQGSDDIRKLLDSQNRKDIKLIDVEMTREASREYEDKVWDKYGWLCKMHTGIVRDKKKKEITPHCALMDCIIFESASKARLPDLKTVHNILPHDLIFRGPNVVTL
Arylsulfatase A (Homo sapiens), sequence (P15289 whole entry, looked up): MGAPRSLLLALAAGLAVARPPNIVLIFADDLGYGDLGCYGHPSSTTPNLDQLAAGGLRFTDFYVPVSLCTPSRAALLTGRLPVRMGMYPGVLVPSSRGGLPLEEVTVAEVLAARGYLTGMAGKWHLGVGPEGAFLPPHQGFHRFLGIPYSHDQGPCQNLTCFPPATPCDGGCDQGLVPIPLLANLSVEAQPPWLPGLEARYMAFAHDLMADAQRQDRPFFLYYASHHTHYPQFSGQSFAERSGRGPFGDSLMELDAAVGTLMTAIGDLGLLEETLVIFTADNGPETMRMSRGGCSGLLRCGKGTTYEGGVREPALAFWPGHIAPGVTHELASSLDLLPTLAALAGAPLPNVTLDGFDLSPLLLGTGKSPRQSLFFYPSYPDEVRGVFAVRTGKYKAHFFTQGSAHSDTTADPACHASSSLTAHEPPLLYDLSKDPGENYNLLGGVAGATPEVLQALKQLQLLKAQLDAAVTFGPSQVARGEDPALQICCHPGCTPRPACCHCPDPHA
Ubiquitin carboxyl-terminal hydrolase 1 (Homo sapiens), sequence (O94782 whole entry, looked up): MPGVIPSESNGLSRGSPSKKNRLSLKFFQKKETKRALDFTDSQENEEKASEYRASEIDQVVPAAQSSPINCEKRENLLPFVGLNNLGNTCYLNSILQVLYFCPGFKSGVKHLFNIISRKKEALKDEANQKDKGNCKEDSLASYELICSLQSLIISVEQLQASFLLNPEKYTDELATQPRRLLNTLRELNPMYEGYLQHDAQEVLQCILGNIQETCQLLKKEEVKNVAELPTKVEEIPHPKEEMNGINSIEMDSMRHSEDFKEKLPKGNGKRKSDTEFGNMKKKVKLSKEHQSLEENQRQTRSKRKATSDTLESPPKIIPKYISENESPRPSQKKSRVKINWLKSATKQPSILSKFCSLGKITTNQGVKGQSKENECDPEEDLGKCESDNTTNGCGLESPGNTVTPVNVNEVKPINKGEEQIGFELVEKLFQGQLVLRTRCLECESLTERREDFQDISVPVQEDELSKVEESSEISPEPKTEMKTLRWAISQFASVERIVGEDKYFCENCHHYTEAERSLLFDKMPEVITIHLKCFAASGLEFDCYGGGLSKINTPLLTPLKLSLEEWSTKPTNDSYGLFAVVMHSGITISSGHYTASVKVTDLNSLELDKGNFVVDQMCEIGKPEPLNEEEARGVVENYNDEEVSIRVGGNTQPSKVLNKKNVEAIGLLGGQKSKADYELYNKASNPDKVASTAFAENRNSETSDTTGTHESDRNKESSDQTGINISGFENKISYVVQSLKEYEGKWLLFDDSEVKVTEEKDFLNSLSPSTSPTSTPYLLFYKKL

Cc1nn(-c2ccccc2)c(C)c1/C=N/N1CCN(Cc2ccccc2)CC1
inactive: [1] | [2] | [3] | [4] | [5]

CNc1ncnc2c1ncn2[C@@H]1O[C@H](CO)[C@@H](O)[C@H]1O
inactive: [1] | [2] | [3] | [4] | [5]

CN(C)CCCO[C@@H]1[C@H]2OC(C)(C)O[C@H]2O[C@@H]1[C@H](O)CO
inactive: [1] | [2] | [3] | [4] | [5]

CC(COc1ccc(/C=C/c2ccccc2)cc1)[N+](C)(C)C (stereo not given)
inactive: [1] | [2] | [3] | [4] | [5]

OC[C@H]1O[C@@H](n2cnc3c(NC4CCCCC4)ncnc32)[C@H](O)[C@@H]1O
inactive: [1] | [2] | [3] | [4] | [5]

Nc1nc(SCc2ccc([N+](=O)[O-])cc2)c2ncn([C@@H]3O[C@H](CO)[C@@H](O)[C@H]3O)c2n1
inactive: [1] | [2] | [3] | [4] | [5]

O=C(c1ccc2c(c1)OCCO2)N1CCCCC1
inactive: [1] | [2] | [3] | [4] | [5]

Cc1nc2n(c(=O)c1CCN1CCC(c3noc4cc(F)ccc34)CC1)CCCC2O (stereo not given)
inactive: [1] | [2] | [3] | [4] | [5]

CC1CC2C3CCC4=CC(=O)C=C[C@]4(C)[C@@]3(F)[C@@H](O)C[C@]2(C)[C@@]1(O)C(=O)CO (stereo not given in full)
inactive: [1] | [2] | [3] | [4] | [5]

O=C(O)C1=CC(=C(c2ccc(O)c(C(=O)O)c2)c2ccc(O)c(C(=O)O)c2)C=CC1=O
not listed: [7] | [8] | [9]
inactive: all other assays above

COC(=O)C1=CO[C@@H](O)[C@@H]2C(CO)=CC[C@H]12
inactive: [1] | [2] | [3] | [4] | [5]

N[C@H](C(=O)O)[C@H](Cc1ccccc1)C(=O)O
inactive: [1] | [2] | [3] | [4] | [5]

c1ccc(C(NCc2cccnc2)(c2ccccc2)c2ccccc2)cc1
inactive: [1] | [2] | [3] | [4] | [5]

C=CC(=O)c1ccc(CCCCCC)cc1
inactive: [1] | [2] | [3] | [4] | [5]

NCC1OC(O[C@H]2[C@H](O)[C@@H](OC3C(O)C(N)CC(N)C3OC3OC(CO)C(O)C(O)C3N)O[C@@H]2CO)C(N)C(O)C1O (stereo not given in full)
not listed: [6] | [9]
inactive: all other assays above

COc1cc2nc(N3CCN(C(=O)OCc4ccccc4)C(C(=O)NC(C)(C)C)C3)nc(N)c2cc1OC (stereo not given)
inactive: [1] | [2] | [3] | [4] | [5]

Nc1ccc2c3c(cccc13)C(=O)NC2=O
not listed: [7] | [8]
inactive: all other assays above

Cn1ncc(S(=O)(=O)Cc2ccccc2)c(Br)c1=O
inactive: [1] | [2] | [3] | [4] | [5]

Nc1ncnc2c1ncn2[C@@H]1O[C@H](COP(=O)(O)OP(=O)(O)OP(=O)(O)OP(=O)(O)OC[C@@H]2O[C@H](n3cnc4c(N)ncnc43)[C@@H](O)[C@H]2O)[C@@H](O)[C@H]1O
inactive: [1] | [2] | [3] | [4] | [5]

Nc1nc2c(cnn2CCc2ccccc2)c2nc(-c3ccco3)nn12
inactive: [1] | [2] | [3] | [4] | [5]

O=[N+]([O-])c1ccc(CSc2ncnc3c2ncn3[C@@H]2O[C@H](CO)[C@@H](O)[C@H]2O)cc1
inactive: [1] | [2] | [3] | [4] | [5]

N[C@@H](CCC(=O)N[C@H](CSN=O)C(=O)NCC(=O)O)C(=O)O
inactive: [1] | [2] | [3] | [4] | [5]

CCc1ccc2c(-c3cccc(Cl)c3)nc(=O)n(CC)c2n1
inactive: [1] | [2] | [3] | [4] | [5]

Fc1cccc(/C=N/N=C/c2cccc(F)c2)c1
inactive: [1] | [2] | [3] | [4] | [5]

NCCCCC(=O)O
not listed: [7] | [8] | [9]
inactive: all other assays above

NC(=O)C1=CN(C2OC(COP(=O)(O)OP(=O)(O)OC[C@H]3O[C@@H](n4cnc5c(N)ncnc54)[C@H](OP(=O)(O)O)[C@@H]3O)C(O)C2O)C=CC1 (stereo not given in full)
inactive: [1] | [2] | [3] | [4] | [5]

NC(=NCc1ccccc1)NC(=O)c1nc(Cl)c(N)nc1N
not listed: [7] | [8] | [9]
inactive: all other assays above

C=CC(C)=C[C@@]1(C)SC(=O)C(C)=C1O
inactive: [1] | [2] | [3] | [4] | [5]

Clc1ccc(N2CCN(Cc3cc4ccccn4n3)CC2)cc1
inactive: [1] | [2] | [3] | [4] | [5]

Nc1nc2c(nc(Br)n2C2OC3COP(=O)(O)O[C@@H]3C2O)c(=O)[nH]1 (stereo not given in full)
inactive: [1] | [2] | [3] | [4] | [5]

CNC(=O)[C@H]1O[C@@H](n2cnc3c(NCc4cccc(I)c4)ncnc32)[C@H](O)[C@@H]1O
inactive: [1] | [2] | [3] | [4] | [5]

CCCCCCC(=O)OC1CC(C)(C)NC(C)(C)C1
not listed: [6] | [7] | [9]
inactive: all other assays above

CC[C@@H]1Cc2cc(O)ccc2C2=C1c1ccc(O)cc1C[C@H]2CC
not listed: [7] | [8] | [9]
inactive: all other assays above

OC[C@H]1O[C@H](n2cnc3c(N[C@H]4CCC[C@@H]4O)ncnc32)[C@H](O)[C@@H]1O
inactive: [1] | [2] | [3] | [4] | [5]

OC[C@H]1O[C@@H](n2cnc3c(Nc4ccccc4)ncnc32)[C@H](O)[C@@H]1O
inactive: [1] | [2] | [3] | [4] | [5]

CCCCCCCCCCC(C)(C)C(=O)Nc1c(OC)cc(OC)cc1OC
inactive: [1] | [2] | [3] | [4] | [5]

c1ccc(CN2CCC3(CCCc4ccccc43)CC2)cc1
not listed: [7] | [8] | [9]
inactive: all other assays above

COc1ccc2c(c1)CCC1C2CC[C@@]2(C)C1CC[C@@H]2NCCCCCCN1C(=O)CCC1=O (stereo not given in full)
inactive: [1] | [2] | [3] | [4] | [5]

Source: PubChem BioAssay (NCATS)
